From PubChem BioAssay AID1159580 (chemical genetic matrix, 2015)
Values joined by “and” are separate entries in the source; they are usually repeats but may differ in a detail not shown here. Equal entries are not always repeated. Among all 5,500 compounds or so, about 2,000 (36%) were called active. Not shown: some 18% with an inconclusive outcome. Cut-off read from the data, not from the text of the source: active = normalized growth mostly below about 0.91 (no sharp cut-off); inconclusive = no clear call, values can overlap the other calls; inactive = mostly above about 0.92. The list shows a part of the results.

Assay: chemical genetic growth profiling, strain panel (AID 1159580);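 note: tested at 20 µM; growth read once vehicle control cultures reached saturation at 30 °C; 1 = growth at the plate median or of vehicle wells; lower values mean less growth of the strain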
Details: S. cerevisiae deletion strains, growth OD

Measured: normalized growth

Nc1ccc(S(=O)(=O)Nc2nccs2)cc1
inactive: locus YAL013W, strain DEP1, active compounds read low 1.01 | locus YAL021C, strain ccr4, active compounds read low 1.02 | locus YAL026C, strain drs2, active compounds read low 1.01 | locus YAL030W, strain snc1, active compounds read low 1.02 | locus YBL061C, strain skt5, active compounds read low 1.01 | locus YBR009C, strain hhf1, active compounds read low 1 | locus YBR021W, strain FUR4, active compounds read low 1 | locus YBR023C, strain chs3, active compounds read low 1.03 | locus YBR171W, strain sec66, active compounds read low 1.03 | locus YBR229C, strain ROT2, active compounds read low 1 | locus YBR231C, strain swc5, active compounds read low 1.04 | locus YBR279W, strain paf1, active compounds read low 1.01 | locus YCL011C, strain gbp2, active compounds read low 1.01 | locus YCL016C, strain dcc1, active compounds read low 1 | locus YCL029C, strain bik1, active compounds read low 0.998 | locus YCL069W, strain vba3, active compounds read low 1.01 | locus YCR088W, strain abp1, active compounds read low 1.01 | locus YDL005C, strain med2, active compounds read low 1.01 | locus YDL035C, strain GPR1, active compounds read low 1.04 | locus YDL040C, strain nat1, active compounds read low 1.02 | locus YDL074C, strain BRE1, active compounds read low 1.01 | locus YDL101C, strain DUN1, active compounds read low 1 | locus YDL134C, strain PPH21, active compounds read low 1.01 | locus YDL185W, strain tfp1, active compounds read low 1.01 | locus YDL192W, strain arf1, active compounds read low 1.01 | locus YDR001C, strain nth1, active compounds read low 1.02 | locus YDR069C, strain doa4, active compounds read low 1.02 | locus YDR101C, strain arx1, active compounds read low 1 | locus YDR137W, strain rgp1, active compounds read low 1.02 | locus YDR150W, strain NUM1, active compounds read low 1.01 | locus YDR159W, strain sac3, active compounds read low 1.02 | locus YDR162C, strain NBP2, active compounds read low 1.02 | locus YDR195W, strain ref2 1.01 | locus YDR297W, strain sur2, active compounds read low 1.02 | locus YDR318W, strain mcm21, active compounds read low 0.985 | locus YDR334W, strain swr1, active compounds read low 1.01 | locus YDR335W, strain msn5, active compounds read low 1.02 | locus YDR388W, active compounds read low 0.995 | locus YDR392W, strain spt3, active compounds read low 0.954 | locus YDR502C, strain sam2, active compounds read low 1.01 | locus YEL003W, strain gim4, active compounds read low 1.02 | locus YEL037C, strain rad23, active compounds read low 1.01 | locus YEL061C, strain CIN8 (second series), active compounds read low 1.01 | locus YEL061C, strain CIN8, active compounds read low 1 | locus YER015W, strain faa2, active compounds read low 1.04 | locus YER016W, strain bim1, active compounds read low 0.997 | locus YER110C, active compounds read low 0.995 | locus YER111C, strain swi4, active compounds read low 1.01 | locus YER155C, strain BEM2 (second series), active compounds read low 1.01 | locus YER155C, strain BEM2, active compounds read low 0.996 | locus YER167W, strain BCK2, active compounds read low 1.03 | locus YFR010W, strain ubp6, active compounds read low 1.02 | locus YGL078C, strain dbp3, active compounds read low 1.01 | locus YGL086W, strain mad1, active compounds read low 1.02 | locus YGL167C, strain pmr1, active compounds read low 1.02 | locus YGL173C, strain kem1, active compounds read low 1.02 | locus YGL227W, strain vid30, active compounds read low 1.02 | locus YGL240W, strain doc1, active compounds read low 1.02 | locus YGL248W, strain PDE1, active compounds read low 1.02 | locus YGL253W, strain hxk2, active compounds read low 1.02 | locus YGR078C, strain PAC10, active compounds read low 1 | locus YGR135W, strain pre9, active compounds read low 1.01 | locus YGR229C, strain SMI1, active compounds read low 1.01 | locus YGR252W, strain gcn5, active compounds read low 1.06 | locus YHR013C, strain ard1, active compounds read low 1 | locus YHR027C, strain rpn1, active compounds read low 1.02 | locus YHR030C, strain SLT2, active compounds read low 1.01 and 0.999 | locus YHR079C, strain IRE1 (second series), active compounds read low 0.995 | locus YHR079C, strain IRE1, active compounds read low 1.03 | locus YHR094C, strain hxt1, active compounds read low 0.99 | locus YHR129C, strain ARP1, active compounds read low 1 | locus YHR142W, strain chs7, active compounds read low 1.01 | locus YHR200W, strain rpn10, active compounds read low 1 | locus YIL066C, strain RNR3, active compounds read low 1.02 | locus YIL073C, strain SPO22, active compounds read low 1 | locus YIL125W, strain kgd1, active compounds read low 1.01 | locus YIR030C, strain dcg1, active compounds read low 0.995 | locus YJL092W, strain hpr5, active compounds read low 1.01 | locus YJL095W, strain BCK1 (second series), active compounds read low 1.02 | locus YJL095W, strain BCK1, active compounds read low 1 | locus YJL115W, strain asf1, active compounds read low 1.02 | locus YJL129C, strain trk1, active compounds read low 1.02 | locus YJL134W, strain LCB3, active compounds read low 1.01 | locus YJL154C, strain vps35, active compounds read low 1.01 | locus YJL164C, strain tpk1, active compounds read low 0.996 | locus YJL166W, strain qcr8, active compounds read low 1.03 | locus YJL168C, strain set2, active compounds read low 0.992 | locus YJL187C, strain SWE1 (second series), active compounds read low 1.01 | locus YJL187C, strain SWE1, active compounds read low 1.02 | locus YJR043C, strain POL32, active compounds read low 1 | locus YJR066W, strain TOR1, active compounds read low 0.939
